# From PubChem BioAssay (Tox21)
# Results filed as inconclusive are left out. A number with no mark means an inactive call. Active and inactive are the calls of the source. Calls come from the whole dose curve; as a rule, active = well fitted activation curve with a large enough effect in the signal ratio in the repeat runs (not every such curve was filed as active); inconclusive = weak or mixed curves, or effect the other way; inactive = no such curve, though single readings can be large or run the other way; the % refers to the signal ratio.
# Target: Peroxisome proliferator-activated receptor gamma (Homo sapiens) (UniProt P37231)
# Sequence (P37231 whole entry, looked up): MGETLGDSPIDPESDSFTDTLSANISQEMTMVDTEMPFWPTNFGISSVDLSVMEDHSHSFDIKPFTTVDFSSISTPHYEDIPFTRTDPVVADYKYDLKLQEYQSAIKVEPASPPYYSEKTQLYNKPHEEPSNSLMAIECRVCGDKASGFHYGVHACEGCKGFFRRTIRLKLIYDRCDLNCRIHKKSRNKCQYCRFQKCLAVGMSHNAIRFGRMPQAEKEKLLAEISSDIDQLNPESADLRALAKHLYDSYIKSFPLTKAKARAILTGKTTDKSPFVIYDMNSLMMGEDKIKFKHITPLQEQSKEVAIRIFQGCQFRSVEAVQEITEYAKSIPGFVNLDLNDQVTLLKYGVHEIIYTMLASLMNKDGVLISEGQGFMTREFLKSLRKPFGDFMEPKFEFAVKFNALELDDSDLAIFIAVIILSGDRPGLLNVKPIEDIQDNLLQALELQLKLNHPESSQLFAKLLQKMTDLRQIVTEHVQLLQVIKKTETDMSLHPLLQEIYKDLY
# Assay: qHTS assay to identify small molecule agonists of the peroxisome proliferator-activated receptor gamma (PPARg) signaling pathway (AID 743094)
# Settings: HEK293H PPARg-UAS-bla, beta-lactamase FRET ratio, 17 h; series mostly up to 57 µM; activation: at the top concentration
# Source text: U.S. Tox21 Program National Center for Advancing Translational Sciences [NCATS] NIH Chemical Genomics Center [NCGC] U.S. Environmental Protection Agency [EPA] National Institutes of Environmental Health Sciences [NIEHS] National Toxicology Program [NTP] U.S. Food and Drug Administration [FDA] Tox21 Assay Overview: The peroxisome proliferator-activated receptors (PPARs) are lipid-activated transcription factors of the nuclear receptor superfamily with three distinct subtypes namely PPAR alpha, PPAR delta (also called PPAR beta) and PPAR gamma (PPARg). All these subtypes heterodimerize with Retinoid X receptor (RXR) and these heterodimers regulate transcription of various genes. PPAR-gamma receptor (glitazone receptor) is involved in the regulation of glucose and lipid metabolism. To identify the compounds that activate PPAR-gamma signaling, GeneBLAzer PPAR gamma UAS-bla HEK293H cell line (Invitrogen, Carlsbad, CA, USA) containing a beta-lactamase reporter gene under control of the control of an upstream activator sequence (UAS) stably integrated into HEK293H cells was used to screen Tox21 compound library.
# Tox21 Assay Protocol Summary: PPARg-bla cells were dispensed at 3000 cells/6uL/well in 1536-well black wall/clear bottom plates using a Multidrop Combi (Thermo Fisher Scientific, Waltham, MA) dispenser. After the assay plates were incubated at 37C and 5% CO2 for 5 h, 23 nL of compounds dissolved in DMSO, positive controls or DMSO only was transferred to the assay plate by a Pintool station (Kalypsys, San Diego, CA). The assay plates were incubated at 37C for 17 h. After 1 uL of LiveBLAzerTM B/G FRET substrate was added using a Bioraptr Flying Reagent Dispenser (FRD) workstation (Beckman Coulter, Indianapolis, IN, USA), the plates were incubated at room temperature for 1 h, and fluorescence intensity was measured by an Envision plate reader (PerkinElmer, Shelton, CT).
# % is set by controls: 0 for no effect and ±100 for the full control effect; potency is the fitted concentration of half-maximal effect.
SMILES,activation,Potency
O=[N+]([O-])c1ccc(Cl)c(Cl)c1Cl,0.18%,–
CCC(C)Nc1c([N+](=O)[O-])cc(C(C)(C)C)cc1[N+](=O)[O-] (stereo not given),-5.12%,–
CC(Cc1ccc(OCC(=O)O)cc1)NCC(O)c1csc(C(F)(F)F)n1 (stereo not given),-3.7%,–
CC(C)N(C(=O)SC/C(Cl)=C/Cl)C(C)C,-0.0287% [at 78.9 µM],–
COC(=O)C(C)N(C(=O)c1ccco1)c1c(C)cccc1C (stereo not given),1.77%,–
CCNc1nc(NC(C)C(C)C)nc(SC)n1 (stereo not given),0.443%,–
CCN(CC)CCc1c[nH]c2ccccc12,-5.55% [at 78.9 µM],–
BrCC(Br)(Br)Br,6.69% [at 78.9 µM],–
CC(C)N(C(=O)CCl)c1ccccc1,2.82%,–
Oc1ccc([C@H]2CNCc3c2ccc(O)c3O)cc1O,-3.75%,–
CC[C@]1(O)CC[C@H]2[C@@H]3CCC4=CCCC[C@@H]4[C@H]3CC[C@@]21C,-9.66%,–
S=C=NCCc1ccccc1,7.34%,–
ClC1(Cl)C2(Cl)C3(Cl)C4(Cl)C(Cl)(Cl)C5(Cl)C3(Cl)C1(Cl)C5(Cl)C24Cl (stereo not given),1.3%,–
Nc1nc(N)c(N)c(N)n1,0.055% [at 78.9 µM],–
O=C(NC(=O)c1ccccc1Cl)Nc1ccc(OC(F)(F)F)cc1,5.44%,–
CNC(C)(C)Cc1ccccc1,-1.03% [at 26.2 µM],–
Oc1ccc(Cl)c(Cl)c1,-11.6%,–
ClC(Cl)C(Cl)(Cl)Cl,-0.511%,–
CCC(C)c1cccc(C(C)CC)c1O (stereo not given),0.86%,–
COc1cnc(OC)n2nc(NS(=O)(=O)c3c(OCC(F)F)cccc3C(F)(F)F)nc12,-0.352%,–

SMILES,activation,Potency
CCCCC/C=C\C/C=C\C/C=C\C/C=C\CCCC(=O)NCC(=O)O,-0.604% [at 7.08 µM],–
CN1CCc2cc(Cl)c(O)cc2[C@H]2c3ccccc3CC[C@@H]21,1.63%,–
COc1nc(C)nc(NC(=O)NS(=O)(=O)c2ccccc2Cl)n1,2.1%,–
COP(=S)(OC)Oc1ccc([N+](=O)[O-])c(C)c1,-0.352%,–
Oc1cc(Cl)cc(Cl)c1,-8.79% [at 78.9 µM],–
O=C(Nc1ccc(F)cc1F)c1cccnc1Oc1cccc(C(F)(F)F)c1,-5.37% [at 78.9 µM],–
CCC(C)Br (stereo not given),4.73% [at 78.9 µM],–
N#Cc1sc2c(=O)c3ccccc3c(=O)c=2sc1C#N,8.4%,–
COP(=S)(NC(C)C)Oc1ccc(C)cc1[N+](=O)[O-] (stereo not given),-5.64%,–
OCC(Br)CBr (stereo not given),-1.07% [at 78.9 µM],–
COc1ccc(Cc2nccc3cc(OC)c(OC)cc23)cc1OC,5.72% [at 26.2 µM],–
O=c1c2ccccc2c(=O)c2c1cc(Cl)c1[nH]c3c([nH]c12)c(Cl)cc1c(=O)c2ccccc2c(=O)c13,0.495%,–
CNN,-3.18% [at 78.9 µM],–
CCC[CH2][Sn]([CH2]CCC)([CH2]CCC)[CH2]CCC,–,54.9 µM (active)
CCCCCON=O,-10.9% [at 78.9 µM],–
C#CCO,-3.45%,–
CNC(=O)Oc1cc(C)cc(C(C)C)c1,1.43%,–
O=[N+]([O-])c1ccc(CCl)cc1,-2.59%,–
CSC(C)(C)/C=N/O,0.519%,–
COC(=O)c1cc(Oc2ccc(Cl)cc2Cl)ccc1[N+](=O)[O-],-0.938%,–
